Measurements taken from the supplement of paper PMC8728848.
This is one part of a sample in which the strongest signals are shown more often than they occur.

Key:
Assay in all cases: glycan array binding signal (z-score within array); higher = stronger binding
Details in all cases: glycan notation: IUPAC condensed, linker removed
Fuc(a1-2)Gal(b1-4)GlcNAc = molecular target: Fuc(a1-2)Gal(b1-4)GlcNAc
Procedure, shortened: (§1)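 Glycan array data were curated from 3228 arrays in the Consortium for Functional Glycomics database and kept only where the protein sequence was available. Glycan names were converted to IUPAC-condensed notation, and columns mapping to the same glycan were averaged. The binding signal is a within-array Z-score, averaged across arrays of the same protein sequence at different concentrations or buffers and across linkers. Negative Z-scores can be read as non-binding.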

[1] = molecular target: Fuc(a1-2)Gal(b1-4)[Fuc(a1-3)]GlcNAc(b1-2)Man(a1-3)[Fuc(a1-2)Gal(b1-4)[Fuc(a1-3)]GlcNAc(b1-2)Man(a1-6)]Man(b1-4)GlcNAc(b1-4)GlcNAc
Procedure, shortened: as §1

[2] = molecular target: Fuc(a1-2)Gal(b1-4)[Fuc(a1-3)]GlcNAc(b1-3)Gal(b1-4)[Fuc(a1-3)]GlcNAc
Procedure, shortened: as §1

[3] = molecular target: Fuc(a1-2)[Gal(a1-3)]Gal(b1-3)GlcNAc(b1-2)Man(a1-3)[Fuc(a1-2)[Gal(a1-3)]Gal(b1-3)GlcNAc(b1-2)Man(a1-6)]Man(b1-4)GlcNAc(b1-4)GlcNAc
Procedure, shortened: as §1

[4] = molecular target: Fuc(a1-2)[Gal(a1-4)]Gal(b1-4)GlcNAc
Procedure, shortened: as §1

[5] = molecular target: Fuc(a1-2)[GalNAc(a1-3)]Gal(b1-4)Glc
Procedure, shortened: as §1

[6] = molecular target: Fuc(a1-2)[GalNAc(a1-4)]Gal(b1-4)GlcNAc
Procedure, shortened: as §1

Gal(a1-3)Gal(b1-3)GlcNAc = molecular target: Gal(a1-3)Gal(b1-3)GlcNAc
Procedure, shortened: as §1

Gal(a1-3)GalNAc = molecular target: Gal(a1-3)GalNAc
Procedure, shortened: as §1

[7] = molecular target: Gal(b1-4)GlcNAc(b1-3)Gal(b1-4)GlcNAc(b1-3)Gal(b1-4)GlcNAc
Procedure, shortened: as §1

Gal6S(b1-4)GlcNAc6S = molecular target: Gal6S(b1-4)GlcNAc6S
Procedure, shortened: as §1

GalNAc(a1-3)Gal = molecular target: GalNAc(a1-3)Gal
Procedure, shortened: as §1

GalNAc(b1-3)Gal = molecular target: GalNAc(b1-3)Gal
Procedure, shortened: as §1

[8] = molecular target: GalNAc(b1-3)Gal(a1-4)Gal(b1-4)GlcNAc
Procedure, shortened: as §1

[9] = molecular target: GalNAc(b1-3)Gal(a1-4)Gal(b1-4)GlcNAc(b1-3)Gal(b1-4)Glc
Procedure, shortened: as §1

GalNAc(b1-4)GlcNAc = molecular target: GalNAc(b1-4)GlcNAc
Procedure, shortened: as §1

Glc(a1-6)Glc(a1-6)Glc = molecular target: Glc(a1-6)Glc(a1-6)Glc
Procedure, shortened: as §1

[10] = molecular target: GlcNAc(a1-4)Gal(b1-4)GlcNAc(b1-3)Gal(b1-4)[Fuc(a1-3)]GlcNAc(b1-3)Gal(b1-4)[Fuc(a1-3)]GlcNAc
Procedure, shortened: as §1

[11] = molecular target: GlcNAc(b1-3)Gal(b1-4)GlcNAc(b1-3)Gal(b1-4)GlcNAc
Procedure, shortened: as §1

[12] = molecular target: GlcNAc(b1-3)[GlcNAc(b1-6)]GlcNAc(b1-4)GlcNAc
Procedure, shortened: as §1

[13] = molecular target: GlcNAc(b1-6)Gal(b1-4)GlcNAc
Procedure, shortened: as §1

Man(a1-2)Man(a1-3)Man = molecular target: Man(a1-2)Man(a1-3)Man
Procedure, shortened: as §1

[14] = molecular target: Neu5Ac(a2-3)Gal(b1-3)GalNAc(b1-3)Gal(a1-4)Gal(b1-4)Glc
Procedure, shortened: as §1

Neu5Ac(a2-3)Gal(b1-4)Glc = molecular target: Neu5Ac(a2-3)Gal(b1-4)Glc
Procedure, shortened: as §1

[15] = molecular target: Neu5Ac(a2-3)Gal(b1-4)GlcNAc(b1-2)Man(a1-3)[GlcNAc(b1-2)Man(b1-4)GlcNAc(b1-2)Man(a1-6)]Man(b1-4)GlcNAc(b1-4)GlcNAc
Procedure, shortened: as §1

[16] = molecular target: Neu5Ac(a2-3)Gal(b1-4)GlcNAc(b1-3)Gal(b1-4)[Fuc(a1-3)]GlcNAc
Procedure, shortened: as §1

[17] = molecular target: Neu5Ac(a2-6)Gal(b1-4)GlcNAc(b1-2)Man(a1-3)[GlcNAc(b1-2)Man(a1-6)]Man(b1-4)GlcNAc(b1-4)GlcNAc
Procedure, shortened: as §1

Neu5Ac(a2-8)Neu5Ac = molecular target: Neu5Ac(a2-8)Neu5Ac
Procedure, shortened: as §1

[18] = molecular target: Neu5Ac(b2-6)Gal(b1-4)GlcNAc
Procedure, shortened: as §1

[19] = molecular target: Neu5Gc(a2-3)Gal(b1-4)GlcNAc
Procedure, shortened: as §1

B1: SSA (Sclerotinia sclerotiorum), A7XUK7 (protein)
chain: MGFKGVGTYEIVPYQAPSLNLNAWEGKLEPGAVVRTYTRGDKPSDNAKWQVALVAGSGDSAEYLIINVHSGYFLTATKENHIVSTPQISPTDPSARWTIKPATTHQYEVFTINNKVSELGQLTVKDYSTHSGADVLSASAKTADNQKWYFDAK
glycan array binding signal (z-score) (Fuc(a1-2)Gal(b1-4)GlcNAc): -0.112 | glycan array binding signal (z-score) [1]: -0.173 | glycan array binding signal (z-score) [2]: -0.407 | glycan array binding signal (z-score) [3]: -0.312 | glycan array binding signal (z-score) [4]: -0.198 | glycan array binding signal (z-score) [5]: -0.1 | glycan array binding signal (z-score) [6]: 3.68 | glycan array binding signal (z-score) (Gal(a1-3)Gal(b1-3)GlcNAc): -0.253 | glycan array binding signal (z-score) (Gal(a1-3)GalNAc): 0.053 | glycan array binding signal (z-score) [7]: -0.142 | glycan array binding signal (z-score) (Gal6S(b1-4)GlcNAc6S): 0.403 | glycan array binding signal (z-score) (GalNAc(a1-3)Gal): 6.1 | glycan array binding signal (z-score) (GalNAc(b1-3)Gal): 3 | glycan array binding signal (z-score) [8]: 4.61 | glycan array binding signal (z-score) [9]: 6.97 | glycan array binding signal (z-score) (GalNAc(b1-4)GlcNAc): 5.32 | glycan array binding signal (z-score) (Glc(a1-6)Glc(a1-6)Glc): -0.343 | glycan array binding signal (z-score) [10]: 0.158 | glycan array binding signal (z-score) [11]: -0.207 | glycan array binding signal (z-score) [12]: -0.467 | glycan array binding signal (z-score) [13]: -0.344 | glycan array binding signal (z-score) (Man(a1-2)Man(a1-3)Man): -0.3 | glycan array binding signal (z-score) [14]: -0.295 | glycan array binding signal (z-score) (Neu5Ac(a2-3)Gal(b1-4)Glc): -0.186 | glycan array binding signal (z-score) [15]: -0.291 | glycan array binding signal (z-score) [16]: -0.158 | glycan array binding signal (z-score) [17]: -0.226 | glycan array binding signal (z-score) (Neu5Ac(a2-8)Neu5Ac): -0.215 | glycan array binding signal (z-score) [18]: -0.415 | glycan array binding signal (z-score) [19]: -0.366
